Hits are enriched below; roughly 8.1% of the tested compounds scored in any of these assays.
MITF inh = inhibitors of MITF; TRPM1 promoter luciferase, luminescence, 24 h; inhibition, % (test concentration not listed); 0.28% of 37,000 active; AID 2240; in the data active = inhibition above about 85%; inconclusive = no clear call, values can overlap the other calls; inactive = below about 68%;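 note: human melanocyte line stably carrying TRPM1 promoter luciferase reporter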
NOMO-1 viab = STK33 inhibitor candidate reducing NOMO-1 cell viability; NOMO-1 AML viability, CellTiter-Glo luminescence, 72 h; inhibition, % (concentration not given with the values); 7.5% of 37,000 active; AID 2330; in the data active = inhibition above about 80%; inconclusive = no clear call, values can overlap the other calls
Hedgehog inh = Sonic Hedgehog pathway inhibition; Shh-LIGHT2 Gli-luciferase reporter, 30 h; inhibition, % (no concentration beside the values); 2.1% of 22,000 active;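 active = mean inhibition across valid replicates above about 65%, limit read from the data; inconclusive = mean under the limit, yet half or more replicates past it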;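 note: pathway switched on by Shh-conditioned medium diluted 1 in 25 in low serum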
PD-1 reverse act = reversal of PD-1 mediated T-cell inhibition | primary human CD4 T cells, PD-L1 beads, CellTiter-Glo 96 h | activation, % (concentration not given with the values) | AID 2316 | 29,000 tested, under 10 active; call rule not given here;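 note: 0% = median vehicle wells and 100% = positive control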
Numbers without * were called inactive; u = inconclusive; x = not tested or not shown.

SMILES	MITF inh	NOMO-1 viab	Hedgehog inh	PD-1 reverse act
C[C@H](CO)N1C[C@H](C)[C@H](CN(C)Cc2ccc(-c3ccccc3)cc2)Oc2ccc(NC(=O)NC3CCCCC3)cc2CC1=O	11.6	87.0*	-14.5	-3.3
NC(=O)CN1C(=O)C(O)(CC(=O)c2ccncc2)c2ccccc21 (stereo not given)	14.8	-4.5	x	1.9
Cc1noc(C)c1NC(=O)Nc1ccc2c(c1)CC(=O)N([C@@H](C)CO)C[C@@H](C)[C@@H](CN(C)Cc1ccc3c(c1)OCO3)O2	-16.4	-4.1	52.6	0.0
C[C@@H]1CN([C@@H](C)CO)C(=O)c2cc(NC(=O)Nc3ccc(C(F)(F)F)cc3)ccc2O[C@H]1CN(C)Cc1ccc(C(F)(F)F)cc1	10.4	116.6*	x	-12.2
C[C@H]1CN([C@@H](C)CO)C(=O)c2cc(NC(=O)Nc3ccccc3)ccc2O[C@H]1CN(C)Cc1ccc2c(c1)OCO2	-11.1	92.0*	x	5.8
CC(NS(=O)(=O)c1ccccc1)C(=O)Nc1ccc(F)c(Cl)c1 (stereo not given)	-1.2	9.8	x	0.1
CCOC(=O)c1c(N(C)C)ccc(C2C=CNC(=O)N2)c1C (stereo not given)	-10.1	23.8	-24.6	0.3
O=C(NCc1ccccn1)C(=O)Nc1ccc(Cl)c(Cl)c1	-48.8	2.3	x	x
CCCCCCCCCC(O)CC(O)CC(O)CC1CC=CC(=O)O1 (stereo not given)	-26.4	114.8*	-22.8	-1.9
Cc1nn(-c2cc(Cl)ccc2Cl)c(N)c1-c1nc(-c2ccccc2)cs1	-4.8	27.5	x	0.4
CC(C)(C)c1ccc(C(=O)N2CCN(c3ccc([N+](=O)[O-])c(NCc4cccnc4)c3)CC2)cc1	u	110.7*	x	-4.2
C[C@H](CO)N1C[C@H](C)[C@H](CN(C)Cc2ccc(Cl)c(Cl)c2)Oc2ccc(NC(=O)Nc3cccc4ccccc34)cc2CC1=O	18.7	40.1	-16.3	0.1
O=C(CC1(O)C(=O)Nc2ccc(Cl)cc21)c1ccccn1 (stereo not given)	5.5	42.7	x	0.7
C[C@H](CO)N1C[C@H](C)[C@H](CN(C)Cc2ccc3c(c2)OCO3)Oc2ccc(NC(=O)Nc3ccc4c(c3)OCO4)cc2C1=O	1.3	93.4*	19.2	0.2
C[C@@H]1CN([C@@H](C)CO)C(=O)Cc2cc(NC(=O)Nc3ccc(C(F)(F)F)cc3)ccc2O[C@@H]1CN(C)Cc1ccc(Cl)c(Cl)c1	20.4	114.7*	-21.3	-2.0
OCc1nc(-c2cc(C(F)(F)F)cc(C(F)(F)F)c2)cs1	-6.6	33.5	10.6	-1.9
COc1ccc(S(=O)(=O)Nc2ccc(Br)c3cccnc23)c([N+](=O)[O-])c1	53.8	127.9*	x	-8.5
COc1ccc(S(=O)(=O)Nc2ccc3c(c2)C(=O)N([C@@H](C)CO)C[C@H](C)[C@@H](CN(C)Cc2ccc(C(=O)Nc4ccccc4N)cc2)O3)cc1	6.9	33.4	x	0.0
C[C@@H]1CN([C@H](C)CO)C(=O)c2cccc(NC(=O)NC3CCCCC3)c2O[C@@H]1CN(C)Cc1ccc(-c2ccccc2)cc1	10.0	37.3	-17.2	0.5
CCOC(=O)c1c(NC(=S)Nc2cc(OC)c(Cl)cc2OC)sc(C)c1-c1ccccc1	8.3	21.4	x	x
C[C@@H]1CN([C@@H](C)CO)C(=O)c2cccc(NS(=O)(=O)c3ccc(Cl)cc3)c2O[C@H]1CN(C)Cc1ccc(C(=O)Nc2ccccc2N)cc1	-11.3	48.4	x	0.4
C[C@H]1CN([C@@H](C)CO)C(=O)Cc2cc(NC(=O)Nc3ccccc3)ccc2O[C@H]1CN(C)Cc1ccc(-c2ccccc2)cc1	-16.8	-21.1	-31.8	1.9
C[C@@H]1CN([C@@H](C)CO)C(=O)c2cccc(NC(=O)c3nc4ccccc4s3)c2O[C@@H]1CN(C)Cc1ccccc1	1.5	104.3*	41.8	-4.8
CCOC(=O)C1CCCN(Cc2nc(N)nc(Nc3ccccc3)n2)C1 (stereo not given)	6.3	112.6*	x	0.4
C[C@H](CO)N1C[C@H](C)[C@@H](CN(C)Cc2ccc(C(F)(F)F)cc2)Oc2ccc(NC(=O)Nc3ccc(F)cc3)cc2C1=O	55.7	119.4*	29.3	-1.1
SMILES	MITF inh	NOMO-1 viab	Hedgehog inh	PD-1 reverse act
CC(C)(C)SC(=O)c1cccnc1SCCS(=O)(=O)c1cccc(C(F)(F)F)c1	-13.5	32.1	51.1	0.8
COc1ccc(NC(=O)Nc2ccc3c(c2)C(=O)N([C@H](C)CO)C[C@@H](C)[C@@H](CN(C)Cc2ccc(Cl)c(Cl)c2)O3)cc1	16.5	98.3*	x	0.7
CCOC(=O)c1c(-c2ccc(OC)cc2)csc1NC(=O)c1ccccc1[N+](=O)[O-]	24.7	16.2	x	x
C=C1[C@@H]2CC[C@H]3[C@@]4(C)C(C[C@H](OC(=O)[C@]5(C)O[C@@H]5C)[C@]3(C2)[C@@H]1OC(C)=O)[C@](C)(C(=O)OC)CC[C@H]4OC(C)=O (stereo not given in full)	-20.0	87.7*	8.0	-1.2
COc1cc(C(=O)N=C2C(C)=CC(=O)C=C2C)cc(OC)c1OC	2.7	134.7*	x	-6.1
C[C@@H]1CN([C@@H](C)CO)C(=O)c2cc(NC(=O)Nc3ccc(C(F)(F)F)cc3)ccc2O[C@@H]1CN(C)Cc1ccc(C(F)(F)F)cc1	101.0*	118.0*	17.9	-7.2
